Article PMC7862700, “An all-to-all approach to the identification of sequence-specific readers for epigenetic DNA modifications on cytosine”

How the values were obtained:
Assay in all cases: DAPPL (digital affinity profiling via proximity ligation, sequencing); 10 mM Tris-HCl pH 7.5, 50 mM NaCl, 1 mM DTT, 4% glycerol, room temperature, 30 min; GST-TFs on glutathione beads, 16-mer random dsDNA library, 0.1% formaldehyde crosslink after washing; high values mean tight binding
Details in all cases: protein: recombinant; tags: N-terminal GST; dsDNA, one strand shown
[1] = biological target: T1, ELK1 (Homo sapiens, UniProt P19419 1-428)
T1 sequence: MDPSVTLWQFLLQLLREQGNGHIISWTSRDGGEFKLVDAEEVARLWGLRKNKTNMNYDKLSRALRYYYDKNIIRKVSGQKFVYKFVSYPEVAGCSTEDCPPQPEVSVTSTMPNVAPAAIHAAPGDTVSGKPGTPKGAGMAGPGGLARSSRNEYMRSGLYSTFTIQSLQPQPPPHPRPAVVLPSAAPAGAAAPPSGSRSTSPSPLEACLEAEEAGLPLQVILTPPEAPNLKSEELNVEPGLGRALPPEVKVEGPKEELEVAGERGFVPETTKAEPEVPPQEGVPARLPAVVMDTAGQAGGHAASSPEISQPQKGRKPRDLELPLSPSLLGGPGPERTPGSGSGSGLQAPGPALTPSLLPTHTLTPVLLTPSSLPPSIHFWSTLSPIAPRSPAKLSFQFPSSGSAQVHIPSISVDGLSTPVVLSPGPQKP
Procedure, shortened: (§1)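 GST fusions of human transcription factors were expressed in yeast and captured with glutathione beads. Once given DNA barcodes and pooled alongside a tag-only sample, they were incubated for 30 min at room temperature with 200 nmole of a random double-stranded 16-mer DNA library in Tris/NaCl/DTT/glycerol buffer, then washed, crosslinked (0.1% formaldehyde), proximity-ligated, PCR-amplified and sequenced on an Illumina NextSeq500. The binding signal of each hexamer is its read frequency for a factor divided by its frequency for the tag-only sample.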

[2] = biological target: T2, GABPA (Homo sapiens, UniProt Q06546 1-454)
T2 sequence: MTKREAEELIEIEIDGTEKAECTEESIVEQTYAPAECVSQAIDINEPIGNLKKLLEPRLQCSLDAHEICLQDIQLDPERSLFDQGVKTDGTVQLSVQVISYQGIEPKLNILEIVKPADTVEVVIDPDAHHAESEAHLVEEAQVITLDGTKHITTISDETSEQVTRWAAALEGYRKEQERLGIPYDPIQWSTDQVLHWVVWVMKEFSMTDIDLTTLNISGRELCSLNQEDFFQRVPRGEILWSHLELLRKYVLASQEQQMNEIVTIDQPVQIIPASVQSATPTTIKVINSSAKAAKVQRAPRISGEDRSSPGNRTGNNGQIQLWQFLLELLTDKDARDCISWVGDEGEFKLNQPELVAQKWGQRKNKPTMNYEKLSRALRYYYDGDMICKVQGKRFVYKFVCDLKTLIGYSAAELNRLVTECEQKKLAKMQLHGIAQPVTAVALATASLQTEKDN
Procedure, shortened: as §1

[3] = biological target: SPI1 (Homo sapiens, UniProt P17947 1-270)
Procedure, shortened: as §1

[4] = biological target: T3, ELK3 (Homo sapiens, UniProt P41970 1-407)
T3 sequence: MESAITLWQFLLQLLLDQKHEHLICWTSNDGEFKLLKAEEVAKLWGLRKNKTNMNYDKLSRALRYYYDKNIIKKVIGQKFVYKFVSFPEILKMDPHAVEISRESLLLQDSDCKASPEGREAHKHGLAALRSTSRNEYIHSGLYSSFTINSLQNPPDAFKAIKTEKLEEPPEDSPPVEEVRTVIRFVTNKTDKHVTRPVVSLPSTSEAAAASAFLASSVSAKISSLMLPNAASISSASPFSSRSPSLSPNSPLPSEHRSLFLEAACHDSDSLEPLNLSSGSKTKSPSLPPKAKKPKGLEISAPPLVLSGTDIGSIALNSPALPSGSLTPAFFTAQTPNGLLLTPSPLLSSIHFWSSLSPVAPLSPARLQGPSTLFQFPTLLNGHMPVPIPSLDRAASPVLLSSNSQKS
Procedure, shortened: as §1

[5] = biological target: T4, SPIC (Homo sapiens, UniProt Q8N5J4 1-248)
T4 sequence: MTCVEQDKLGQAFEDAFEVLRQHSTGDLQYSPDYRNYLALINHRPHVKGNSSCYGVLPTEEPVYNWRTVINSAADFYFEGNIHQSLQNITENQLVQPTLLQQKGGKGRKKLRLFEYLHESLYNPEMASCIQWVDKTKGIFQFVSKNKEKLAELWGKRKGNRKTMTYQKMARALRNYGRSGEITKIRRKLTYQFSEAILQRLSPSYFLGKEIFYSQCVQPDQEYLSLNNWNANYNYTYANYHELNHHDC
Procedure, shortened: as §1

[6] = biological target: ELF4 (Homo sapiens, UniProt Q99607 1-663)
Procedure, shortened: as §1

[7] = biological target: T5, ETV2 (Homo sapiens, UniProt O00321 1-342)
T5 sequence: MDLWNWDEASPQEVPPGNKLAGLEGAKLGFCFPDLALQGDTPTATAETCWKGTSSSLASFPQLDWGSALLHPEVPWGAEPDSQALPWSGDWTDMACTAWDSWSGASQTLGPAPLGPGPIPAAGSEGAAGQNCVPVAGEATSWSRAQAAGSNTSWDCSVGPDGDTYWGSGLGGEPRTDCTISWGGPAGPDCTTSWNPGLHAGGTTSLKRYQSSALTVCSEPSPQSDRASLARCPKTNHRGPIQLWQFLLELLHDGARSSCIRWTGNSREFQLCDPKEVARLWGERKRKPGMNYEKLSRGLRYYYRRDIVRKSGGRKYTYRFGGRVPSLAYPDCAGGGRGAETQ
Procedure, shortened: as §1

[8] = biological target: ETV1 (Homo sapiens, UniProt P50549 1-477)
Procedure, shortened: as §1

[9] = biological target: T6, ERF (Homo sapiens, UniProt P50548 1-548)
T6 sequence: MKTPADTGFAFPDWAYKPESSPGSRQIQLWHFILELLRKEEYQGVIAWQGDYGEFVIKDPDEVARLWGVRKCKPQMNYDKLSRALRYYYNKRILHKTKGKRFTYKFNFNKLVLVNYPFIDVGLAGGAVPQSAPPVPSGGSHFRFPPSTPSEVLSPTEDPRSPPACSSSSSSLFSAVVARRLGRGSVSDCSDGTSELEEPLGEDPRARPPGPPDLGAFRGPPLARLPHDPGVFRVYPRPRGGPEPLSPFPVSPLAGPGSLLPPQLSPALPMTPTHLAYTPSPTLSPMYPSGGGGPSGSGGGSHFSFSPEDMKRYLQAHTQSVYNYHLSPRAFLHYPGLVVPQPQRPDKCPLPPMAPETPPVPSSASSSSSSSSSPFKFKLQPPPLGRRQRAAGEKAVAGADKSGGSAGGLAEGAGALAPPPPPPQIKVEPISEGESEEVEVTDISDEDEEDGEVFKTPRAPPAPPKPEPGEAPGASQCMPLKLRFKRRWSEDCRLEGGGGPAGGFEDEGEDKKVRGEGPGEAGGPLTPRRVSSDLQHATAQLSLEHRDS
Procedure, shortened: as §1

[10] = biological target: T7, ETS2 (Homo sapiens, UniProt P15036 1-469)
T7 sequence: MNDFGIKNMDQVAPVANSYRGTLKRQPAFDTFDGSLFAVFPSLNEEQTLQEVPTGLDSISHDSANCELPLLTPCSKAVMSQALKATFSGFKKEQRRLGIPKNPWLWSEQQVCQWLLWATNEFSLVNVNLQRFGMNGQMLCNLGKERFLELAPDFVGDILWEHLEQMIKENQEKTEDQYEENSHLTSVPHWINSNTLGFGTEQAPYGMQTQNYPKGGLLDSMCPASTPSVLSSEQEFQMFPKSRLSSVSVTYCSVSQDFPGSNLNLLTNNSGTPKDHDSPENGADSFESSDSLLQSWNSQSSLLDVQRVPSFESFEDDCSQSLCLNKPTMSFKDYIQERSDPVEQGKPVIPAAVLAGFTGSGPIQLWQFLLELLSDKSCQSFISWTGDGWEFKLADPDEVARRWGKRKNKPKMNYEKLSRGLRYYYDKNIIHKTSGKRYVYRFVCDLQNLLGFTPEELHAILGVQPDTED
Procedure, shortened: as §1

[11] = biological target: T8, ETV7 (Homo sapiens, UniProt Q9Y603 1-341)
T8 sequence: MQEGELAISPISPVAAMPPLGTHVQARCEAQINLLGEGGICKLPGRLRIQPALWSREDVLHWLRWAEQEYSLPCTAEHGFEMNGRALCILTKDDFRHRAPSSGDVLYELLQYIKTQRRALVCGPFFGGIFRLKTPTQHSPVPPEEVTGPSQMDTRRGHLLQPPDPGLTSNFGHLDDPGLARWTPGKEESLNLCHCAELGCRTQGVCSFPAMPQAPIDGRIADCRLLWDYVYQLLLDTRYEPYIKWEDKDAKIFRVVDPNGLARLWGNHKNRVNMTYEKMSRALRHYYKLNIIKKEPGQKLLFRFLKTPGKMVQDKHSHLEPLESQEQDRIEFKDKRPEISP
Procedure, shortened: as §1

[12] = biological target: T9, ELF5 (Homo sapiens, UniProt Q9UKW6-2 1-255)
T9 sequence: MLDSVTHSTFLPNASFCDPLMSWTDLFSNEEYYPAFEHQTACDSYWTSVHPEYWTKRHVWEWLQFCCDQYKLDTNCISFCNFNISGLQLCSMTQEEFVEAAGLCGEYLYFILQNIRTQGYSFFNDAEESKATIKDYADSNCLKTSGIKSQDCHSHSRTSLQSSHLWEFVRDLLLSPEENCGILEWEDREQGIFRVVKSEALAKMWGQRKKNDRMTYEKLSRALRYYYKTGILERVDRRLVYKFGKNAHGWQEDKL
Procedure, shortened: as §1

[13] = biological target: T10, ETV3 (Homo sapiens, UniProt P41162-2 1-143)
T10 sequence: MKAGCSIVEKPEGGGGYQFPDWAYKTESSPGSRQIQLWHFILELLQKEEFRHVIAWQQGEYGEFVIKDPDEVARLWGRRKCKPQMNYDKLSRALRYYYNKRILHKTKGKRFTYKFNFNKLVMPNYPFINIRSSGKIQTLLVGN
Procedure, shortened: as §1

Sequence of ELF4 (Q99607 whole entry): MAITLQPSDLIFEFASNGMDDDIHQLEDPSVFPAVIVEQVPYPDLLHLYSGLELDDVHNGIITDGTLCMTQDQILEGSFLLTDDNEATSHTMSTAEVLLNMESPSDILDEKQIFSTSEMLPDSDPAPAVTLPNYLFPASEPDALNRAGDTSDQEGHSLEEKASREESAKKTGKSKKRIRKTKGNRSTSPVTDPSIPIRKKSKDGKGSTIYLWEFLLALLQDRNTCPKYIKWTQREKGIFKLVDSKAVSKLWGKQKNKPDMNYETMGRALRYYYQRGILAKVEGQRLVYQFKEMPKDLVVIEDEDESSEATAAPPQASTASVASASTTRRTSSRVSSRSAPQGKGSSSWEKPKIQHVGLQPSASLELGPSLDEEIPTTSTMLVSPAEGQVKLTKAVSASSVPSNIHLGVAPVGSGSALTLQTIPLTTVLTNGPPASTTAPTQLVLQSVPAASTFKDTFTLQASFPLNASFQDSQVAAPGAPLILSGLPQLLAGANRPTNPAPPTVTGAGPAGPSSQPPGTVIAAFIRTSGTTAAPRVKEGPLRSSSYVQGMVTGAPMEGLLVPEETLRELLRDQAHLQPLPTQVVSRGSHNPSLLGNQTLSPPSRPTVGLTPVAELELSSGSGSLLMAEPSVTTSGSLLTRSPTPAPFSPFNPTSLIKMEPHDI
Sequence of ETV1 (P50549 whole entry): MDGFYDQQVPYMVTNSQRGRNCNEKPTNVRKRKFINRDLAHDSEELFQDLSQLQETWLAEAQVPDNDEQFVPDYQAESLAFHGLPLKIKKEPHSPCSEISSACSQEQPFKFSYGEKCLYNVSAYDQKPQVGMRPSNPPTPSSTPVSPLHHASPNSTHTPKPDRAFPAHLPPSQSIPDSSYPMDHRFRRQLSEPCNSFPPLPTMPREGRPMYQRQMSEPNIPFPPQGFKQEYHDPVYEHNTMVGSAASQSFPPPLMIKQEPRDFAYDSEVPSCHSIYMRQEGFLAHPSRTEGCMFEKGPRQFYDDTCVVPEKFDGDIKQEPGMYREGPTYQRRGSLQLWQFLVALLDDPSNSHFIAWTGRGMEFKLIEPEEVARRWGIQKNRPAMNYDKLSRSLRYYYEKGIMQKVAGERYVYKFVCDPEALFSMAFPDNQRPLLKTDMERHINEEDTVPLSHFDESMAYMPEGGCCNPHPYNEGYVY

## ACCTGT
[1]
  binding signal: 1.05 fold enrichment (6-mer frequency, TF over GST control)
[2]
  binding signal: 1 fold enrichment (6-mer frequency, TF over GST control)
[3]
  binding signal: 1.01 fold enrichment (6-mer frequency, TF over GST control)
[4]
  binding signal: 1.12 fold enrichment (6-mer frequency, TF over GST control)
[5]
  binding signal: 1.06 fold enrichment (6-mer frequency, TF over GST control)
[6]
  binding signal: 1.06 fold enrichment (6-mer frequency, TF over GST control)
[7]
  binding signal: 1.04 fold enrichment (6-mer frequency, TF over GST control)
[8]
  binding signal: 1.02 fold enrichment (6-mer frequency, TF over GST control)
[9]
  binding signal: 1.08 fold enrichment (6-mer frequency, TF over GST control)
[10]
  binding signal: 1.04 fold enrichment (6-mer frequency, TF over GST control)
[11]
  binding signal: 1.07 fold enrichment (6-mer frequency, TF over GST control)
[12]
  binding signal: 1.04 fold enrichment (6-mer frequency, TF over GST control)
[13]
  binding signal: 1.13 fold enrichment (6-mer frequency, TF over GST control)
